Source: PubChem BioAssay (National Center for Advancing Translational Sciences (NCATS))
HCV inhibitor – HCV inhibition | AID 651820 | 340,000 compounds, 3.4% hits | Potency, µM (highest dose often 41.8 µM), for the others: at the highest dose activity change, negative = inhibition, usual class: inhibitors | Huh7.5.1 HCVcc-Cre infection, luciferase reporter, 44 h; also: potency is read from the fitted curve at half-maximal effect
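Whole-lifecycle infectious HCVcc-Cre system; cells 1,000/well, compound then virus (~0.5 moi) added 4 h after plating, 44 h culture. Luciferase read 15 sec following 15 min substrate incubation, room temp.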
HCMV inh – human cytomegalovirus inhibition. 410,000 compounds, 4.5% hits. AID 1259415. HFF cells, HCMV-luciferase reporter, 72 h; stronger effect = lower value. activity change, negative = inhibition, % at 57.5 µM; in the data active = activity change below about -60%; inconclusive = no clear call, values can overlap the other calls; inactive = above about -39%
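Inhibition of viral replication was scored as loss of reporter luminescence in HFFs infected with HCMV-luciferase (MOI 1 PFU/cell) for 72 h; compounds tested at 2 doses, normalized to buffer and Salinomycin controls.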
Pf growth 96h – P. falciparum growth inhibition at 96 hours; P. falciparum luciferase reporter growth, 96 h; Potency, µM (series often up to 28.7 µM), for inactives: at the highest dose activity change, negative = inhibition, usual class: inhibitors; 320,000 compounds, 6.9% hits; AID 504834; also: potency is read from the fitted curve at half-maximal effect
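P. falciparum expressing integrated firefly luciferase grown in erythrocytes (2% hematocrit, 0.05% parasitemia final) with compounds for 96 hours at 37 C, 5% CO2. Growth inhibition read as loss of luminescence after adding luciferase detection reagent.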
Pf growth 48h – P. falciparum growth inhibition at 48 hours (one generation); Potency, µM (doses to about 28.7 µM), for the others: top-dose activity change, negative = inhibition, usual class: inhibitors; P. falciparum luciferase growth in erythrocytes, 48 h; 310,000 compounds, 5.9% hits; AID 504832; also: potency is read from the fitted curve at half-maximal effect
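Compounds are pin-transferred into medium, infected erythrocytes (2% hematocrit, 0.1% parasitemia final) are added, and plates sit one parasite generation at 37 C in 5% CO2. Detection reagent is then added and luminescence measured.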
The depositor's hits bear a star; ? = inconclusive; . = no result shown. Rows were chosen to be rich in hits. Some 13% of all compounds tested hit in one or more screens of this group. Unless noted, calls follow the shape of the dose curve; as a rule, active = well fitted inhibition curve with a large enough effect; inconclusive = small, poorly fitted or top-dose-only effect, or another doubt; inactive = no such curve, though single readings can be large or run the other way. % is scaled to controls: 0 for no effect and ±100 for the full control effect.

SMILES | HCV inhibitor | HCMV inh | Pf growth 96h | Pf growth 48h
O=C(c1ccc2c(c1)OCO2)N1CCC2(CC1)Oc1ccc(F)cc1C(=O)C21CC(c2ccccc2)=NO1 (configuration not stated) | -17.6% | -23.9 | ? | 13.1µM*
Cc1cc(C)c(NC(=O)CCS(=O)(=O)c2cc3c(cc2Cl)NC(=O)CO3)c(C)c1 | . | 9.0 | . | .
COc1ccc(NC(=O)CCc2nnc3n(C)c(=O)c4sccc4n23)cc1Cl | . | 12.6 | . | .
CN1CCc2c(C#N)c(N3CCCCC3)nc(NCc3ccccc3)c2C1 | ? | 45.7 | 2.33µM* | ?
CCn1ncc(Br)c1C(=O)Nc1ccc(Cl)cn1 | 15.3% | -64.7* | . | 12.6%
Cc1c(-c2cccc(NC(=O)Nc3ccccc3)c2)nc2ncccn12 | . | -11.8 | . | .
CCCCOc1ccc(S(=O)(=O)Nc2cccnc2)cc1 | 10µM* | -75.9* | 2.33µM* | 0.0%
CCCc1nnc(NC(=O)Cc2coc3cc(C)cc(C)c23)s1 | . | 4.3 | . | .
CCOc1ccc(NC(=O)CN(C)C(=O)C2CCN(c3ncnc4sc(C)c(C)c34)CC2)cc1OCC | . | -68.5* | ? | ?
CCOC(=O)C1CCCN(C(=O)c2cccc(NC(=O)c3nsc4ccccc34)c2)C1 (configuration not stated) | . | 69.6 | . | .
O=C1Nc2ccccc2C1Cc1ccc(Br)cc1 (configuration not stated) | . | -29.3 | . | .
COc1cccc(NC(=O)c2ccc(S(=O)(=O)NCc3cccnc3)cc2)c1 | 10µM* | -60.5* | 2.6% | 13.0%
COc1ccc(C(CC(=O)Nc2ccc(C(C)=O)cc2)N2Cc3ccccc3C2=O)cc1 (configuration not stated) | . | 60.0 | . | .
CC(=O)N1CCc2c(sc3c2c(=O)n(-c2cc(Cl)ccc2C)c(=O)n3C)C1 | . | 0.7 | . | .
COC(=O)c1cccc(Nc2nc(-c3cccnc3)nc3ccccc23)c1 | 7.08µM* | -9.1 | ? | ?
O=[N+]([O-])c1ccc2ncnc(Nc3ccc4c(c3)OCCO4)c2c1 | -4.5% | -27.7 | ? | 9.28µM*
CCCCc1c(C)nc2ccc(OC)cc2c1SCCC(=O)O | -8.9% | -26.6 | 139.7% | 59.3%
Cc1ccc(-c2nc3cccc(C)n3c2Nc2ccc3c(c2)OCO3)o1 | . | 3.8 | . | .
Cc1nn(-c2ccc(C(=O)NCC(c3ccco3)N3CCCC3)cc2)c(C)c1Cl (configuration not stated) | -27.3% | -10.9 | 0.828µM* | ?
O=C(CCCCCn1c(=O)[nH]c2ccsc2c1=O)N1CCCCC1 | 7.1% | 53.2 | ? | 11.7µM*
COc1ccccc1-c1noc(CSc2nnc(Cc3ccccc3)n2-c2ccc(C)c(C)c2)n1 | . | 7.3 | . | .
Cc1c(OC(C)C(=O)NCc2cccnc2)ccc2c3c(c(=O)oc12)CCCC3 (configuration not stated) | -26.9% | -22.7 | 11.7µM* | -16.3%
CC(C)OCCCNC(=O)CCCn1c(SCC(=O)c2ccc(Br)cc2)nc2c(sc3ccccc32)c1=O | . | -23.9 | . | .
O=C(NC1CCCCC1)C(c1ccc2ncccc2c1)N(Cc1ccc2c(c1)OCO2)C(=O)c1ccc2c(c1)OCCO2 (configuration not stated) | ? | -24.2 | ? | 7.38µM*
Cn1cc(S(=O)(=O)N2CCc3ccccc32)cc1C(=O)Nc1ccc(C(F)(F)F)cc1 | . | -10.5 | . | .
SMILES | HCV inhibitor | HCMV inh | Pf growth 96h | Pf growth 48h
Cc1cccc(CC2C(=O)Nc3ccccc32)c1 (configuration not stated) | . | -70.0* | . | .
Nc1nc(=S)c2ncn([C@@H]3O[C@H](CO)[C@@H](O)[C@H]3O)c2[nH]1 | 2.24µM* | -88.7* | ? | 10.4µM*
CC(=O)c1cccc(NC(=O)c2cnn3ccccc23)c1 | -23.4% | 186.7 | ? | .
Fc1ccc(Nc2nc(Nc3ccc(F)cc3)nc(N3CCOCC3)n2)cc1 | . | -10.5 | . | .
Cc1ccc2cc(CN(Cc3ccco3)S(=O)(=O)c3c(C)ccc4nsnc34)c(=O)[nH]c2c1 | ? | -10.3 | 3.7% | ?
Cc1ccccc1Nc1c(-c2ccccc2O)nc2sccn12 | . | -64.4* | . | .
COc1ccc(S(=O)(=O)n2nc(-c3ccco3)nc2NCc2ccc(C(C)C)cc2)cc1 | . | 57.4 | . | .
CCOC(=O)c1ccc(NC(=O)COCc2cc(-c3ccc4c(c3)OCO4)on2)cc1 | . | -13.1 | . | .
CCOc1ccc(-c2[nH]ncc2-c2ccc(OC)c(OC)c2)c(O)c1 | ? | ? | -27.4% | ?
